Inconclusive results are not listed. Activity calls are given as the source filed them. The call rests on the fitted dose curve; in most records, active means well fitted curve in the direction sought with a large enough effect; inconclusive means small, poorly fitted or top-dose-only effect, or another doubt; inactive means no such curve, though single readings can be large; an effect the other way counts as inactive or inconclusive.
What was measured:
[1] = qHTS for Hypoxia signaling pathway (HIF-1) agonists against the NCATS CANVASS Library (AID 1347375)
Summary of the method: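 An HRE-beta-lactamase ME-180 line is exposed for 17 h to an 11-point compound series, then read by CCF4-AM FRET. Cytotoxicity is measured in parallel in the same wells with CellTiter-Glo, and autofluorescence is checked separately.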

[2] = 10-beta competent E. coli microbial cell viability qHTS against the NCATS CANVASS Library (AID 1347376); further: series mostly up to about 46 µM
Summary of the method: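 Overnight 37C exposure of 10-beta E. coli (0.2 OD) to an 11-point concentration series; ATP-based luminescence after 20 min room-temperature reagent incubation; daunomycin as control.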

[3] = DH5-alpha competent E. coli microbial cell viability qHTS against the NCATS CANVASS Library (AID 1347377)
Summary of the method: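 Overnight incubation at 37C, 5% CO2 of E. coli DH5-alpha (diluted to 0.2 OD) with compounds precedes BacTiter-Glo addition. Luminescence, acquired after 20 min at room temperature, reflects viable-cell ATP.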

[4] = qHTS for H2AX Agonists against the NCATS CANVASS Library (AID 1347378)
Summary of the method: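 Phospho-H2AX (S139) in CHO-K1 lysates measured by HTRF, reported as 665/615 nm emission ratio after 24 hr antibody incubation at room temperature. Cells were first treated with a compound series for 3 hr at 37C (0.76% DMSO final).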

[5] = qHTS for Inflammasome Signaling Inhibitors: IL-1-beta AlphaLISA screen against the NCATS CANVASS Library (AID 1347379);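 further: human THP-1 cells primed with LPS then triggered with ATP; secreted IL-1B measured as AlphaLISA emission at 615 nm; lower signal means less IL-1B release which is the wanted effect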
Summary of the method: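 THP-1, 1 hr compound pre-incubation, then LPS 250 ng/mL + ATP 1.25 mM (final); 16 hr total with compound; IL-1B AlphaLISA, ex 680/em 615 nm; 11-point qHTS, up to 57.5 uM final.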

[6] = Inflammasome Signaling qHTS Counterscreen: IL-1-beta AlphaLISA counterscreen against the NCATS CANVASS Library (AID 1347381);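 further: cell-free check with purified IL-1β in medium and no THP-1 cells; series mostly up to about 57 µM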
Summary of the method: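 Here, no cellular stimulation occurs; compounds in an 11-point series meet 4 pg purified IL-1-beta directly. Bead-based AlphaLISA detection follows (1 h acceptor/antibody, then 30 min donor, dark, room temperature), with excitation at 680 nm.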

[7] = Cytotoxicity qHTS for assessment of Hepg2 cells membrane integrity screened against the NCATS CANVASS Library (AID 1347387)
Summary of the method: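 Membrane damage in HepG2 monolayers was estimated from released LDH, measured with CytoTox-ONE (ex 560/em 590 nm), after 5 hr treatment across 0.59 nM - 46 uM final.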

[8] = qHTS for Activators of p53 Stress Response Pathway screened against the NCATS CANVASS Library (AID 1347388)
Summary of the method: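 Beta-lactamase reporter driven by p53 response elements in HCT-116 cells, read as the 460 nm/530 nm emission ratio after CCF4 loading, following 16 h of exposure to an 11-point series. Cell viability was measured in the same wells by CellTiter-Glo luminescence.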

[9] = qHTS assay for small molecule disruptors of mitochondrial membrane potential screened against the NCATS CANVASS Library (AID 1347389); settings: HepG2 mitochondrial membrane potential, m-MPI red/green ratio, 1.5 h; further: potency means the concentration at half of the fitted maximal effect; nearly all actives have a fitted effect of over 60% in size
Summary of the method: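 Cells (HepG2) seeded the day before received compound or DMSO for 1 hr, then Mito-MPS dye for 30 min at 37C; emission at 590 nm over 535 nm gave the polarization signal.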

[10] = qHTS for Antimalaria activity screened against the NCATS CANVASS Library (AID 1347380);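 further: Plasmodium falciparum strain Dd2 asexual parasites grown in red blood cells; series mostly up to about 29 µM; nearly all actives have a fitted effect of over 40% in size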
Summary of the method: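 Measures proliferation or cytotoxicity against Dd2 blood stages in 72 h cultures, 11-point qHTS dosing, with SYBR Green fluorescence as read-out; dihydroartemisinin titration served as control.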

Measured: Potency

C=C(C)[C@@H]1CC[C@]2(C(=O)O)CC[C@]3(C)[C@H](CC[C@@H]4[C@@]5(C)CC[C@H](O)C(C)(C)[C@@H]5CC[C@]43C)[C@@H]12
active: [9] 18.6 µM
not listed: [10]
inactive: all other assays above

O=c1c(O)c(-c2ccc(O)c(O)c2)oc2cc(O)ccc12
active: [9] 23.4 µM
not listed: [2] | [3] | [8]
inactive: all other assays above
